Laboratory results reported in PubChem BioAssay AID1159580 (chemical genetic matrix, 2015).
Hit rate of the full screen: of about 5,500 compounds, about 2,000 (36%) were called active. Roughly 18% stayed inconclusive and do not appear here. No stated cut-off is given here; in the data, active means normalized growth mostly below about 0.91 (no sharp cut-off); inconclusive means no clear call, values can overlap the other calls; inactive means mostly above about 0.92. The list shows a part of the results.

Experiment: chemical genetic growth profiling, strain panel (AID 1159580);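 further: tested at 20 µM; growth read once vehicle control cultures reached saturation at 30 °C; 1 = growth at the plate median or of vehicle wells; lower values mean less growth of the strain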
Settings: growth OD

Measured: normalized growth

COc1cc2c(cc1OC)CC(=O)OC2
active: S. cerevisiae deletion strains, locus YLR039C, strain RIC1, hits give low values 1.23 [resistant]
inactive: S. cerevisiae deletion strains, locus YAL013W, strain DEP1, hits give low values 0.985 | S. cerevisiae deletion strains, locus YBR229C, strain ROT2, hits give low values 0.984 | S. cerevisiae deletion strains, locus YCL061C, strain MRC1, hits give low values 1 | S. cerevisiae deletion strains, locus YDL101C, strain DUN1, hits give low values 0.984 | S. cerevisiae deletion strains, locus YDR150W, strain NUM1, hits give low values 0.966 | S. cerevisiae deletion strains, locus YEL061C, strain CIN8, hits give low values 1 | S. cerevisiae deletion strains, locus YGR078C, strain PAC10, hits give low values 1.01 | S. cerevisiae deletion strains, locus YHR030C, strain SLT2, hits give low values 1.06 | S. cerevisiae deletion strains, locus YHR087W, strain rtc3, hits give low values 0.997 | S. cerevisiae deletion strains, locus YJR043C, strain POL32, hits give low values 0.993 | S. cerevisiae deletion strains, locus YJR075W, strain HOC1, hits give low values 0.995 | S. cerevisiae deletion strains, locus YKL190W, strain CNB1, hits give low values 1 | S. cerevisiae deletion strains, locus YLR058C, strain SHM2 (second series), hits give low values 0.994 | S. cerevisiae deletion strains, locus YLR085C, strain ARP6, hits give low values 1.03 | S. cerevisiae deletion strains, locus YLR262C, strain YPT6, hits give low values 1.16 | S. cerevisiae deletion strains, locus YML094W, strain GIM5, hits give low values 0.999 | S. cerevisiae deletion strains, locus YMR219W, strain ESC1, hits give low values 0.971 | S. cerevisiae deletion strains, locus YMR263W, strain SAP30, hits give low values 0.994 | S. cerevisiae deletion strains, locus YNL128W, strain TEP1, hits give low values 1 | S. cerevisiae deletion strains, locus YNL153C, strain GIM3, hits give low values 1.03 | S. cerevisiae deletion strains, locus YNL298W, strain CLA4 (second series), hits give low values 1.04 | S. cerevisiae deletion strains, locus YNL322C, strain KRE1, hits give low values 0.979 | S. cerevisiae deletion strains, locus YNR030W, strain Alg12, hits give low values 1.02 | S. cerevisiae deletion strains, locus YPL055C, strain LGE1, hits give low values 0.935 | S. cerevisiae deletion strains, locus YPL241C, strain CIN2, hits give low values 1 | S. cerevisiae deletion strains, locus YPR135W, strain CTF4, hits give low values 1.04 | S. cerevisiae strains, strain wild type, hits give low values 1.01
